Screening results (PubChem)
PPARg SRC2 recr – agonists of PPARg-SRC-2 recruitment, primary screen, biochemical, HTS; Peroxisome proliferator-activated receptor gamma (Homo sapiens), P37231; PPARgamma LBD-SRC-2 recruitment; activation, % at 8 µM; 200,000 tested, 0.34% active; in the data active = activation above about 22%;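 also: 0% = vehicle and 100% = reference agonist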
Target sequence (P37231 whole entry, looked up, the tested form may be a part): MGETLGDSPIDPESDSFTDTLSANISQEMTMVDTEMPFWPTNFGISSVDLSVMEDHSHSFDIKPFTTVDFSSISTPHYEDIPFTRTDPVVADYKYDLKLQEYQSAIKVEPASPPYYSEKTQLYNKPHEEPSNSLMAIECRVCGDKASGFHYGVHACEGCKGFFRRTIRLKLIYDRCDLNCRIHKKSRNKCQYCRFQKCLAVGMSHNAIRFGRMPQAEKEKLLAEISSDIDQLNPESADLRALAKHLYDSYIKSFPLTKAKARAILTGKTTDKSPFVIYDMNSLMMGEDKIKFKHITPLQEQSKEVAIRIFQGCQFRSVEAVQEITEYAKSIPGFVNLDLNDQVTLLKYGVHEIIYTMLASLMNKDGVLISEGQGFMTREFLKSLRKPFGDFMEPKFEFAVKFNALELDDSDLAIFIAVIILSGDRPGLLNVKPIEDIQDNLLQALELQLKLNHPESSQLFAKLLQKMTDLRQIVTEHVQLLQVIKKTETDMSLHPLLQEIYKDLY
SRC3 TRFRET art – TR-FRET detection interference compounds, artefact control for PPARgamma SRC-3 recruitment agonists, biochemical, TR-FRET ratio; AID 1048, 2008; TR-FRET artefact counter-screen, PPARgamma/SRC-3 format; stronger effect = higher value; TR-FRET ratio at 8 µM; 99,000 tested, 0.39% active
SRC1 TRFRET art – TR-FRET detection interference compounds, primary screen, artefact control for PPARgamma SRC-1 recruitment agonists, biochemical, TR-FRET emission ratio. TR-FRET ratio at 8 µM. TR-FRET detection artefact counter-screen; stronger effect = higher value. AID 1051, 2008. 99,000 tested, 0.34% active; in the data active = TR-FRET ratio above about 2300
PPARg SRC3 recr – PPARgamma agonists recruiting SRC-3 coactivator, primary screen, biochemical; Peroxisome proliferator-activated receptor gamma (Homo sapiens), P37231; AID 731, 2007; biochemical PPARgamma/SRC-3 coactivator recruitment assay; 200,000 tested, 0.26% active; activation, % at 8 µM; in the data active = activation above about 23%;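 also: 0% = DMSO and 100% = reference agonist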
TR-FRET SRC-2 ct – TR-FRET signal artefacts, primary screen, artefact control for PPARgamma SRC-2 agonist project, biochemical. AID 1049, 2008. TR-FRET artefact counter-screen; stronger effect = higher value. TR-FRET ratio at 8 µM. 200,000 tested, 0.4% active
PPARg SRC-1 ag – PPARgamma agonists recruiting SRC-1 coactivator, primary screen, biochemical; Peroxisome proliferator-activated receptor gamma (Homo sapiens), P37231; PPARgamma-SRC-1 coactivator recruitment biochemical assay; activation, % at 8 µM; 200,000 tested, 0.41% active; AID 631, 2007; in the data active = activation above about 19%;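 also: 0% = DMSO and 100% = reference agonist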
Starred values were filed as active, the others as inactive; x = no result shown. The list is not random: actives were taken first. Their share in the collection is about 0.9%. Rule as the data show it, unless noted: active = TR-FRET ratio above about 2000; inactive = the rest.

SMILES	PPARg SRC2 recr	SRC3 TRFRET art	SRC1 TRFRET art	PPARg SRC3 recr	TR-FRET SRC-2 ct	PPARg SRC-1 ag
CC1Cc2ccccc2N1C(=O)CSc1nnc(-c2ccccc2)c(-c2ccccc2)n1 (stereo not given)	0	x	x	2	3425*	-3
CCCCCC(=O)NCc1c(C(F)(F)F)nn(C)c1N1CCOCC1	-7	1274	1708	-4	1536	-5
CCCCN(C)CCNC(=O)c1ccc(Cn2c(=S)[nH]c3ccc(Br)cc3c2=O)cc1	2	1660	1815	1	1704	2
O=C(N/N=C/c1ccc(O)cc1)Nc1cccc2nsnc12	3	1521	1799	0	1525	6
COC(=O)c1ccccc1NC(=S)N1CCN(c2ccc(OC)cc2)CC1	-4	1569	1680	2	1352	4
Nc1ccccc1C#CCCCCO	-7	2204*	1639	20	1361	-5
CCOC(=O)C1CCN(C(=O)Cc2c(C(=O)O)n(C)c3ccccc23)CC1	0	x	x	3	1539	-3
COC(=O)c1ccc2c(c1)SC1=C(CCCC1=O)N2	13	x	x	17	2074*	12
Cc1nc(N2CCN(S(=O)(=O)c3ccc(F)cc3)CC2)c2c(-c3cccs3)csc2n1	-7	2853*	3173*	0	2641*	-2
Cc1ccc(S(=O)(=O)N(C)C)cc1NC(=O)C(C)Sc1ccccc1 (stereo not given)	0	1728	1891	3	1512	2
COc1ccc(OCC(=O)Nc2cc(-c3nn(C)c(=O)c4ccccc34)ccc2OC)cc1	4	x	x	-4	1425	38*
CCC(CC)NC(=O)COC(=O)CCC(=O)c1ccc(Cl)cc1	10	1537	1807	5	1772	4
Cc1ccc2nc(C)cc(C(=O)OCC(=O)Nc3cccnc3Cl)c2c1	-5	1573	1793	-1	1594	4
CCOC(=O)C1CCCN(S(=O)(=O)c2cc(Br)cc3c2N(C(=O)C2CC2)CC3)C1 (stereo not given)	6	1570	2266	-1	1794	26*
CS(=O)(=O)N(CC(=O)NCc1ccncc1)Cc1ccc(Cl)cc1	5	x	x	28*	1331	-5
CCOC(=O)c1ccc(NC(=O)CCc2nc(-c3ccc(C)cc3)no2)cc1	35*	x	x	8	2077*	-2
COc1ccc(/C(N)=N/OC(=O)CN(C)S(=O)(=O)c2ccc(C)cc2)cc1	4	1722	1999	5	1857	22*
Cc1cccc(NC(=O)CSc2nnc(NC(=O)c3ccco3)s2)c1	-3	1397	1684	-1	1533	-5
CCCC(=O)NCc1ccc2c(c1)cc(C)n2C	-2	x	x	-1	1636	9
Cc1[nH]nc2c1C(c1ccc(-c3ccc(Cl)cc3)o1)C(C#N)=C(N)O2 (stereo not given)	23*	1758	1928	4	1664	7
CCCCC#Cc1ccccc1CC(=O)Nc1ccccc1	4	1581	1573	-2	1474	2
CCN(C(=O)c1cccs1)c1nc(-c2ccc(OC)cc2)cs1	6	2437*	2224	0	1836	6
Cc1nc(SCC(=O)Nc2ccc(F)cc2)c(C#N)c(C)c1CC(=O)c1ccc(Br)cc1	8	x	x	8	1535	22*
COC(=O)c1ccccc1NC(=O)c1cn(-c2ccc(C)c(C)c2)c(=O)c2ccccc12	3	1579	1931	9	1685	1
CC(=O)Nc1ccc(NC(=O)COC(=O)c2cnccn2)cc1	4	1542	1961	-1	1344	0
SMILES	PPARg SRC2 recr	SRC3 TRFRET art	SRC1 TRFRET art	PPARg SRC3 recr	TR-FRET SRC-2 ct	PPARg SRC-1 ag
O=C(COC(=O)c1sc2ccccc2c1Cl)Nc1ncc(Cl)cc1Cl	34*	1668	2015	-3	2187*	7
c1ccc(-c2nnsc2-c2ncc[nH]2)cc1	2	1443	1803	1	1496	-5
COc1ccccc1N(CC(=O)NCC1CCCO1)C(=O)CCC(=O)Nc1nccs1 (stereo not given)	25*	x	x	-8	1704	-2
Cn1c(CCC(=O)OCC(=O)NCc2ccc3c(c2)OCO3)nc(=O)c2ccccc21	3	1618	1792	7	1692	11
CCOC(=O)N1CCC(N(CCN(C)C)C(=S)Nc2cc(Cl)ccc2C)CC1	-1	1563	1803	2	1673	5
Cc1ccc(NC(=O)c2sc3nc(C)nc(N4CCN(c5ccccn5)CC4)c3c2C)c(C)c1	-3	2659*	3496*	-2	2163*	4
Cc1ccccc1OCc1nc2ccccc2[nH]1	2	1739	1770	-1	1505	3
O=C(N/N=C/c1cn(-c2ccccc2)nc1-c1cccnc1)c1cccnc1	10	1612	2335*	3	1628	18
O=C(Nc1ccc2oc(-c3ccncc3)nc2c1)c1ccc(F)cc1	7	1522	1768	9	1538	9
Cc1nn(CCc2nc(-c3ccco3)cs2)c2[nH]c(=O)cc(C(F)(F)F)c12	9	2055*	1614	-1	1605	9
O=c1oc2ccccc2cc1-c1cn2ccccc2n1	5	3228*	1911	60*	1565	-7
O=C(CSc1ccc(-c2ccco2)nn1)NCc1ccccc1Cl	6	1557	2338*	6	1506	3
CCOc1ccc(Br)cc1S(=O)(=O)NCc1ccncc1	4	1504	1582	4	1667	6
O=C(c1ccc(Cl)cc1)c1cnc(-c2ccc(Cl)cc2)s1	-3	x	x	7	1525	8
CC(NC(=O)COc1ccccc1)C(c1ccccc1)N1CCN(C)CC1 (stereo not given)	7	1665	2331*	1	1583	9
COc1cc(C2C(C(=O)c3ccc(C)o3)=C(O)C(=O)N2c2cc(C)on2)ccc1O (stereo not given)	5	x	x	3	1751	8
O=C(CSc1ncnc2c1cnn2CCc1ccccc1)Nc1cccc(C(F)(F)F)c1	4	x	x	-3	1380	-4
CCOc1cc(NC(=S)NCC2CCCO2)c(OCC)cc1NC(=O)c1cccc(F)c1 (stereo not given)	-3	1449	1767	3	1537	4
O=C(c1ccc(COc2ccccc2Br)cc1)N1CCCCCC1	5	1779	1483	4	1545	-1
Cn1c(=O)cc(SCC(=O)NCCC2=CCCCC2)c2ccccc21	12	1753	1986	8	1894	5
NC(=O)c1c(NC(=S)Nc2ccccc2)sc2c1CCCC2	14	2002	2381*	7	1869	5
CC1CCN(S(=O)(=O)c2ccc(C(=O)Nc3sccc3C(N)=O)cc2)CC1	-2	x	x	-1	1507	29*
